HP1b chromo inh: blocks HP1-beta chromodomain binding to methylated histone tails; P83916; AlphaScreen HP1-beta / biotin-H3K9me3 peptide binding; Potency, µM (titrated, usually from 114 µM), without a hit: at the highest dose activity change, negative = inhibition, most hits filed as inhibitors; hit rate 0.56% among 390,000; also: potency is read from the fitted curve at half-maximal effect; nearly all actives have a fitted effect of over 70% in size
Target sequence (P83916 whole entry, looked up): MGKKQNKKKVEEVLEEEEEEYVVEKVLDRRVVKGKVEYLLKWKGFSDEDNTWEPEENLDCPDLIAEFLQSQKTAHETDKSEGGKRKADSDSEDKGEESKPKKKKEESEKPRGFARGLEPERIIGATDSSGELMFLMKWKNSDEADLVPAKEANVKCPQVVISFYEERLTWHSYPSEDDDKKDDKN
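Compound inhibition of the preformed complex between 50 nM HP1-beta and 50 nM biotinylated H3K9me3 peptide was read by AlphaScreen. Buffer was PBS pH 7.4 with 0.01% Tween-20. Incubations ran 30 min at room temperature, with 10 ug/mL donor/acceptor beads.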
PLK1 PBD block: inhibitors of human PLK1 polo-box domain binding; hit rate 2.8% among 360,000; Potency, µM, for inactives: max response, negative = inhibition, hits mostly inhibitors; P53350; Plk1 PBD binding of FITC phosphopeptide, fluorescence polarization; also: potency is read from the fitted curve at half-maximal effect; series mostly up to about 57 µM; % is scaled to controls: 0 for no effect and ±100 for the full control effect; nearly all actives have a fitted effect of over 65% in size
JMJD2A Tudor inh: blocks the human JMJD2A Tudor domain; Potency, µM (top dose mostly 114 µM), for the others: at the highest dose activity change, negative = inhibition, usual class: inhibitors; hit rate 4.4% among 390,000; AlphaScreen JMJD2A-Tudor / H3K4me3 peptide binding; O75164; also: potency is read from the fitted curve at half-maximal effect; % is scaled to controls: 0 for no effect and ±100 for the full control effect; nearly all actives have a fitted effect of over 50% in size
G9a inh: blocks human histone lysine methyltransferase G9a | Q96KQ7 | G9a H3K9 monomethylation, AlphaScreen, 2 h | Potency, µM (series often up to 102 µM), for inactives: at the top dose activity, negative = inhibition, most hits filed as inhibitors | hit rate 8.8% among 350,000 | AID 504332; also: potency is read from the fitted curve at half-maximal effect; % is scaled to controls: 0 for no effect and ±100 for the full control effect; nearly all actives have a fitted effect of over 75% in size
Target sequence (Q96KQ7 913-1193 limits assumed): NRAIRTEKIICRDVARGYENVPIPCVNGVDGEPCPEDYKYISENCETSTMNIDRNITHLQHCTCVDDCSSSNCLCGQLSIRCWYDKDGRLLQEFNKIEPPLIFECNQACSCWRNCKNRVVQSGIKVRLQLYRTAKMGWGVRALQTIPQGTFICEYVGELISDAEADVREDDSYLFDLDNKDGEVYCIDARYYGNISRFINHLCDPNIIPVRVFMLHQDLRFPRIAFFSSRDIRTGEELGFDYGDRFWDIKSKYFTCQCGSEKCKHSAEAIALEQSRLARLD
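Enzyme 20 nM + cpd, 15 min RT; add b-H3K9 pep 500 nM / SAM 20 uM; 2 h RT; anti-H3K9me1 Ab 0.5 ug/mL + SA donor / anti-rabbit acceptor beads 20 ug/mL each, 10 min; AlphaScreen read.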
PI5P4K alpha inh: inhibitors of human PI5P4K alpha. P48426. PI5P4Kalpha enzyme, ADP-Glo luminescence, 60 min; active compounds read low. max response, %. hit rate 1.2% among 330,000. AID 652105; active = max response of -50% or lower; inconclusive = between -30% and -50%; inactive = -30% or higher; also: value at the top dose of about 77 µM; % is scaled to controls: 0 for no effect and ±100 for the full control effect
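qHTS, 1536-well: enzyme/substrate mix, compound by pin tool, 5 microM ATP final; RT 60 min; ADP-Glo reagents 1 (45 min) then 2 (30 min); luminescence.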
BAZ2B inh: inhibitors of human BAZ2B bromodomain. AlphaScreen BAZ2B-H3K14Ac peptide displacement. hit rate 4.4% among 360,000. Q9UIF8. AID 504333. Potency, µM (doses to about 114 µM), inactives show at the top dose activity change, negative = inhibition, actives largely listed as inhibitors; also: potency is read from the fitted curve at half-maximal effect; % is scaled to controls: 0 for no effect and ±100 for the full control effect; nearly all actives have a fitted effect of over 60% in size
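Multi-concentration screen (max 110 uM) measuring displacement of acetylated histone H3 peptide from BAZ2B by AlphaScreen, using 50 nM protein, 50 nM peptide and 10 ug/mL streptavidin donor plus Ni-chelate acceptor beads.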
An asterisk follows results filed as active; [ ] = remark or other dose. Shown are actives, neighbours in structure and some others; about 12% of the full set was active somewhere. Unless noted, calls follow the shape of the dose curve; as a rule, active = well fitted curve in the direction sought with a large enough effect; inconclusive = small, poorly fitted or top-dose-only effect, or another doubt; inactive = no such curve, though single readings can be large; an effect the other way counts as inactive or inconclusive.

O=C(/C=C\c1ccco1)Oc1cccc2cccnc12 was read as HP1b chromo inh -12.0%, PLK1 PBD block -11.6%, JMJD2A Tudor inh inconclusive, G9a inh -46.6%, PI5P4K alpha inh -6.4 and BAZ2B inh 31.6µM*.
`CCSC1=NC2(CCN(C(=O)NC3CCCCC3)CC2)N=C1c1ccc(C)c(C)c1` gave HP1b chromo inh 28.7%, JMJD2A Tudor inh -10.7%, G9a inh -23.5%[59 µM] and BAZ2B inh -1.3%[57.1 µM].
For C[C@@H]1NC(=O)[C@H](CCC(N)=O)NC(=O)c2cc([N+](=O)[O-])cc(I)c2NCCC[C@@H](C(N)=O)NC1=O the results were HP1b chromo inh 18.2%, PLK1 PBD block -24.0%, JMJD2A Tudor inh -15.3%, G9a inh 50.1µM*, PI5P4K alpha inh 7.1 and BAZ2B inh -25.3%.
Screening O=S(=O)(c1ccc2c(c1)OCCO2)N1CCN(S(=O)(=O)c2cc(F)c(Br)cc2F)CC1 returned JMJD2A Tudor inh -14.4%.
For CCN(Cc1cc(=O)n2ccsc2n1)Cc1nc2cc(OC)c(OC)cc2c(=O)[nH]1 the results were HP1b chromo inh 11.0%, PLK1 PBD block inconclusive, JMJD2A Tudor inh -7.4%[11.4 µM], G9a inh 12.6µM*, PI5P4K alpha inh 0.7 and BAZ2B inh 3.1%.
`O=C1NC(=O)C2C3C=CC(C3)C12` (stereo not drawn) gave G9a inh 9.6%[12.7 µM].
`CC(Oc1ccc(F)cc1)C(=O)Nc1cccc(S(=O)(=O)N(C)c2ccccc2)c1` (stereo not drawn) gave PLK1 PBD block 4.2% and PI5P4K alpha inh -2.0.
`CCOc1ccc(C2=NC(c3cccs3)=Nc3ccc(C(C)C)cc3N2)cc1` gave HP1b chromo inh -25.2%, JMJD2A Tudor inh 20µM*, G9a inh 10µM* and BAZ2B inh 22.4µM*.
For CSc1nc(N2CCN(CCO)CC2)c2sc3nc(-c4ccco4)c4c(c3c2n1)CCC4 the results were G9a inh -13.9%[59 µM].
`COc1cc(O)c(C(CCN2CCOCC2)c2ccc(N(C)C)cc2)c(OC)c1` (stereo not drawn) gave HP1b chromo inh inconclusive, PLK1 PBD block 3.9%, JMJD2A Tudor inh 44.7µM*, G9a inh inconclusive, PI5P4K alpha inh 11.2 and BAZ2B inh 35.5µM*.
For CCc1ccc2[nH]c3nc(N/N=C/c4cccc(O)c4)nnc3c2c1 the results were HP1b chromo inh 41.3%, PLK1 PBD block -13.5%, JMJD2A Tudor inh -4.1%, G9a inh -19.2%, PI5P4K alpha inh -13.0 and BAZ2B inh -1.6%.
Screening CCOc1ccc(-n2nc3ccc(NC(=O)CC)cc3n2)cc1 returned HP1b chromo inh -6.4%, PLK1 PBD block inconclusive, JMJD2A Tudor inh inconclusive, G9a inh 35.5µM*, PI5P4K alpha inh -7.8 and BAZ2B inh -25.6%.
Cc1c(C2CC(=O)N(c3ccccc3)C2=O)[nH]n(-c2ccccc2)c1=O (stereo not drawn) was read as HP1b chromo inh 20.4%, PLK1 PBD block -7.9%, JMJD2A Tudor inh -21.9%, G9a inh 35.5µM*, PI5P4K alpha inh -4.4 and BAZ2B inh inconclusive.
Nc1c(C(=O)O)nnn1Cc1ccccc1 was read as HP1b chromo inh 6.1%, PLK1 PBD block 2.8%, JMJD2A Tudor inh -23.1%, G9a inh inconclusive, PI5P4K alpha inh -2.3 and BAZ2B inh -30.0%.
`Cc1cn2c(=O)c(S(=O)(=O)Nc3ccc(OC(F)(F)F)cc3)c(C)nc2s1` gave HP1b chromo inh 39.6%, JMJD2A Tudor inh -8.4%, G9a inh -25.4%[59 µM] and BAZ2B inh -11.4%.
`CCc1cccc(CC)c1NC(=O)CCS(=O)(=O)c1ccc(Br)s1` gave HP1b chromo inh -7.4%, JMJD2A Tudor inh -30.7%, G9a inh 22.4µM* and BAZ2B inh -38.1%.
For CC(=O)Nc1cc2c(cc1[N+](=O)[O-])-c1ccccc1C2=NO the results were HP1b chromo inh 6.8%, PLK1 PBD block -0.5%, JMJD2A Tudor inh -24.3% and PI5P4K alpha inh -5.3.
COc1ccc(C(=O)Nc2cccc(-c3nc4cccnc4s3)c2C)c(OC)c1 was read as HP1b chromo inh 0.0%, JMJD2A Tudor inh inconclusive, G9a inh 11.2µM* and BAZ2B inh -24.8%.

Bioassay records deposited in PubChem BioAssay by National Center for Advancing Translational Sciences (NCATS).
